In PubChem BioAssay (NCI):
This is part of a sample that, as a whole, favours compounds with a hit. Of some 83,000 tested, about 20% had one in any assay.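 Values shown are percent growth following 48 h exposure of cells in 96-well plates to a single concentration of compound; below 10 was considered active.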 A number with no mark means an inactive call. Calls of active or inactive are those of the source.

How the values were obtained:
Assay in all cases: NCI-60 one-dose screen, 48 h (100 = growth as untreated, 0 = no growth, -100 = all killed)
Details in all cases: 10 µM unless noted
SR leukemia = system: SR leukemia
RPMI-8226 leukemia = system: RPMI-8226 leukemia
OVCAR-5 ovarian = system: OVCAR-5 ovarian
OVCAR-4 ovarian = system: OVCAR-4 ovarian
SK-OV-3 ovarian = system: SK-OV-3 ovarian
IGROV1 ovarian = system: IGROV1 ovarian
OVCAR-3 ovarian = system: OVCAR-3 ovarian
HS 578T breast = system: HS 578T breast
NCI/ADR-RES ovarian = system: NCI/ADR-RES ovarian
OVCAR-8 ovarian = system: OVCAR-8 ovarian

Structure (SMILES): OCC1(CCCc2ccccc2)CCCN(c2nccc3ccccc23)C1 (centres undefined)
- growth (SR leukemia): 12.1%
- growth (RPMI-8226 leukemia): 5.11% (active)
- growth (OVCAR-5 ovarian): 62.4%
- growth (OVCAR-4 ovarian): 32.8%
- growth (SK-OV-3 ovarian): 57.7%
- growth (IGROV1 ovarian): 62.2%
- growth (OVCAR-3 ovarian): 45.6%
- growth (HS 578T breast): 42%
- growth (NCI/ADR-RES ovarian): 11.8%

Structure (SMILES): Cc1cc(=O)oc2cc(OCCCOc3ccc(/C=C/C(=O)Nc4ccccc4N)cc3)ccc12
- growth (SR leukemia): 21.4%
- growth (RPMI-8226 leukemia): 0.19% (active)
- growth (OVCAR-8 ovarian): 44.2%
- growth (OVCAR-4 ovarian): 40.9%
- growth (SK-OV-3 ovarian): 7.97% (active)
- growth (IGROV1 ovarian): 39.4%
- growth (OVCAR-3 ovarian): 5.72% (active)
- growth (NCI/ADR-RES ovarian): 21.3%

Structure (SMILES): O=C(N1c2ccccc2Sc2ccccc21)n1ccc2cccnc21
- growth (SR leukemia): 12.1%
- growth (RPMI-8226 leukemia): 40.4%
- growth (OVCAR-8 ovarian): 88.1%
- growth (OVCAR-4 ovarian): 65.6%
- growth (SK-OV-3 ovarian): 79.9%
- growth (IGROV1 ovarian): 72%
- growth (OVCAR-3 ovarian): 82%
- growth (HS 578T breast): 70.7%
- growth (NCI/ADR-RES ovarian): 57.7%

Structure (SMILES): CCCCNC(=S)Nc1ccc(OCc2nc3ccccc3[nH]2)cc1
- growth (SR leukemia): 53.7%
- growth (RPMI-8226 leukemia): 58.8%
- growth (OVCAR-5 ovarian): 86%
- growth (OVCAR-4 ovarian): 57.2%
- growth (SK-OV-3 ovarian): 113%
- growth (IGROV1 ovarian): 78.6%
- growth (OVCAR-3 ovarian): 60.3%
- growth (NCI/ADR-RES ovarian): 65.9%

Structure (SMILES): C=C1CCC2C3(C)COC(c4cc(F)cc(F)c4)OC3CCC2(C)C1CC(O)C1=CCOC1=O (centres undefined)
- growth (SR leukemia): 28.6%
- growth (RPMI-8226 leukemia): 11%
- growth (OVCAR-8 ovarian): 16.2%
- growth (OVCAR-4 ovarian): 53.1%
- growth (IGROV1 ovarian): 60.1%
- growth (OVCAR-3 ovarian): 61.4%
- growth (HS 578T breast): 70.4%
- growth (NCI/ADR-RES ovarian): 14.5%

Structure (SMILES): CC(C)Sc1nc(NCCc2c[nH]c3ccccc23)c(C#N)c(-c2ccc(F)cc2)n1
- growth (SR leukemia): -19.8% (active)
- growth (RPMI-8226 leukemia): 14.1%
- growth (OVCAR-5 ovarian): 81.9%
- growth (OVCAR-4 ovarian): 59.1%
- growth (SK-OV-3 ovarian): 76.9%
- growth (IGROV1 ovarian): 90.4%
- growth (OVCAR-3 ovarian): 58.1%
- growth (HS 578T breast): 43%
- growth (NCI/ADR-RES ovarian): 29.5%

Structure (SMILES): COC1=C[C@]23CCC(=O)N2CCc2cc4c(cc2[C@@H]3[C@@H]1OC(=O)[C@H](C)O)OCO4
- growth (SR leukemia): -11.9% (active)
- growth (RPMI-8226 leukemia): -17.9% (active)
- growth (OVCAR-8 ovarian): 29.1%
- growth (OVCAR-4 ovarian): 13.1%
- growth (IGROV1 ovarian): 20%
- growth (OVCAR-3 ovarian): -2.32% (active)
- growth (HS 578T breast): 53.9%
- growth (NCI/ADR-RES ovarian): 74.6%
